Test results published in PubChem BioAssay (EPA / NIEHS).
Active and inactive are the calls of the source. How the source made its calls: active means hit-call score of the fitted dose curve at least 0.9, where 1 is the maximum; inactive means score below 0.9.

Assays:
Conditions in all cases: mRNA level, 48 h; actives raise or lower the signal
[1] = read-out: MicroRNA 122 (MIR122), gene 406906; test: LTEA_HepaRG_MIR122: Life Technologies and Expression Analysis (LTEA) Assay for MicroRNA 122 (MIR122) using HepaRG (AID 2283516); further: the transcript read is the microRNA miR-122
Summary of the method: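 Differentiated human HepaRG cells in serum-free induction medium exposed 48 h to 8 half-log concentrations from 100 uM in 0.5% DMSO, duplicate. MIR122 quantified by Fluidigm TaqMan qRT-PCR, normalised to ACTB, GAPDH, POLR2A; fold change fitted bidirectionally versus DMSO.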

[2] = read-out: matrix metalloproteinase-10 (MMP10), MMP10 (gene 4319); test: LTEA_HepaRG_MMP10: Life Technologies and Expression Analysis (LTEA) Assay for matrix metalloproteinase-10 (MMP10) using HepaRG (AID 2283517)
Summary of the method: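 HepaRG, collagen I, ~100,000 cells/well; serum-free induction medium; 48 h exposure, duplicate, 8-pt half-log to 100 uM, 0.5% DMSO. Readout: TaqMan qRT-PCR, normalized to ACTB/GAPDH/POLR2A; bidirectional fit vs DMSO.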

MYC, MYC (gene 4609) = test: LTEA_HepaRG_MYC: Life Technologies and Expression Analysis (LTEA) Assay for MYC using HepaRG (AID 2283518)
Summary of the method: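 Expression changes were scored by TaqMan qRT-PCR with ACTB, GAPDH and POLR2A normalization. Cultures in serum-free induction medium received duplicate 8-point concentration series, highest 100 uM, for 48 h; DMSO (0.5%) served as baseline.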

[3] = read-out: matrix metalloproteinase-3 (MMP3), MMP3 (gene 4314); test: LTEA_HepaRG_MMP3: Life Technologies and Expression Analysis (LTEA) Assay for matrix metalloproteinase-3 (MMP3) using HepaRG (AID 2283519)
Summary of the method: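 Differentiated human HepaRG cells, plated 48 h on collagen I, were exposed in duplicate for 48 h in serum-free induction medium to eight half-log concentrations up to 100 uM in 0.5% DMSO. MMP3 mRNA was quantified by TaqMan qRT-PCR, normalised to ACTB, GAPDH and POLR2A.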

[4] = read-out: Paternally Expressed 10 (PEG10), PEG10 (gene 23089); test: LTEA_HepaRG_PEG10: Life Technologies and Expression Analysis (LTEA) Assay for Paternally Expressed 10 (PEG10) using HepaRG (AID 2283520)
Summary of the method: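 Differentiated HepaRG cells exposed 48 h in serum-free induction medium to eight half-log concentrations topping at 100 uM, 0.5% DMSO, in duplicate. PEG10 mRNA quantified by TaqMan qRT-PCR, normalized to ACTB, GAPDH and POLR2A; bidirectional fit versus DMSO.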

[5] = read-out: Nuclear factor NF-kappa-B p105 subunit (Homo sapiens) (UniProt P19838); test: LTEA_HepaRG_NFKB1: Life Technologies and Expression Analysis (LTEA) Assay for Nuclear Factor Kappa B Subunit 1 (NFKB1) using HepaRG (AID 2283521)
Summary of the method: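 Differentiated human HepaRG cells were exposed for 48 h in serum-free induction medium to eight concentrations (top 100 uM, half-log steps, 0.5% DMSO), in duplicate. NFKB1 mRNA was measured by TaqMan qRT-PCR, normalized to ACTB/GAPDH/POLR2A, and fitted bidirectionally against DMSO.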

[6] = read-out: Protein phosphatase 2A (PPP2R4), PTPA (gene 5524); test: LTEA_HepaRG_PPP2R4: Life Technologies and Expression Analysis (LTEA) Assay for Protein phosphatase 2A (PPP2R4) using HepaRG (AID 2283522)
Summary of the method: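 Differentiated human HepaRG cells in serum-free induction medium were exposed 48 h to 8 concentrations (top 100 µM, half-log steps, duplicate) in 0.5% DMSO. PPP2R4 mRNA was measured by TaqMan qRT-PCR, normalised to ACTB, GAPDH and POLR2A, and fitted bidirectionally versus DMSO.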

[7] = read-out: Phosphatase and tensin (PTEN), PTEN (gene 5728); test: LTEA_HepaRG_PTEN: Life Technologies and Expression Analysis (LTEA) Assay for Phosphatase and tensin (PTEN) using HepaRG (AID 2283523)
Summary of the method: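 Differentiated human HepaRG cells, plated 48 h then switched to serum-free induction medium, were exposed in duplicate for 48 h to eight half-log concentrations up to 100 uM in 0.5% DMSO. PTEN mRNA measured by TaqMan qRT-PCR, normalized to ACTB/GAPDH/POLR2A, bidirectional fit versus DMSO.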

[8] = read-out: solute carrier (SLC22A1), SLC22A1 (gene 6580); test: LTEA_HepaRG_SLC22A1: Life Technologies and Expression Analysis (LTEA) Assay for solute carrier (SLC22A1) using HepaRG (AID 2283524)
Summary of the method: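 Human HepaRG cells were plated 48 h, switched to serum-free induction medium, then exposed in duplicate for 48 h to 8-point half-log series from 100 uM in 0.5% DMSO. SLC22A1 mRNA measured by qRT-PCR, normalized to ACTB/GAPDH/POLR2A, fitted bidirectionally versus DMSO.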

[9] = read-out: Pyruvate Dehydrogenase Kinase 4 (PDK4), PDK4 (gene 5166); test: LTEA_HepaRG_PDK4: Life Technologies and Expression Analysis (LTEA) Assay for Pyruvate Dehydrogenase Kinase 4 (PDK4) using HepaRG (AID 2283525)
Summary of the method: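 Differentiated human HepaRG cells, pre-cultured 48 h, were exposed in duplicate for 48 h in serum-free induction medium to eight half-log concentrations up to 100 uM in 0.5% DMSO. PDK4 mRNA was quantified by qRT-PCR, normalized to ACTB, GAPDH and POLR2A, bidirectional fitting versus DMSO.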

[10] = read-out: NAD(P)H dehydrogenase [quinone] 1 (NQO1), NQO1 (gene 1728); test: LTEA_HepaRG_NQO1: Life Technologies and Expression Analysis (LTEA) Assay for NAD(P)H dehydrogenase [quinone] 1 (NQO1) using HepaRG (AID 2283526)
Summary of the method: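 Differentiated human HepaRG cells in serum-free induction medium, dosed in duplicate for 48 h at 8 half-log concentrations up to 100 uM in 0.5% DMSO. NQO1 mRNA by qRT-PCR normalized to ACTB, GAPDH, POLR2A; bidirectional fit versus DMSO baseline.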

[11] = read-out: Nuclear factor erythroid 2-related factor 2 (Homo sapiens) (UniProt Q16236); test: LTEA_HepaRG_NFE2L2: Life Technologies and Expression Analysis (LTEA) Assay for Nuclear factor erythroid 2-related factor 2 (NFE2L2) Transcription Factor using HepaRG (AID 2283527)
Summary of the method: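 Differentiated human HepaRG cells in serum-free induction medium were exposed for 48 h to eight concentrations (top 100 uM, half-log dilutions, 0.5% DMSO), in duplicate. NFE2L2 mRNA was quantified by TaqMan qRT-PCR, normalized to ACTB, GAPDH and POLR2A, with bidirectional fitting versus DMSO.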

[12] = read-out: succinate dehydrogenase complex iron sulfur subunit B (SDHB), SDHB (gene 6390); test: LTEA_HepaRG_SDHB: Life Technologies and Expression Analysis (LTEA) Assay for succinate dehydrogenase complex iron sulfur subunit B (SDHB) using HepaRG (AID 2283528)
Summary of the method: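 HepaRG, 48 h exposure, 8-pt half-log series from 100 uM in 0.5% DMSO, duplicates. Readout: SDHB mRNA by Fluidigm qRT-PCR vs housekeeping genes; bidirectional fit relative to DMSO.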

[13] = read-out: Signal transducer and activator of transcription 3 (Homo sapiens) (UniProt P40763); test: LTEA_HepaRG_STAT3: Life Technologies and Expression Analysis (LTEA) Assay for Signal transducer and activator of transcription (STAT3) using HepaRG (AID 2283529)
Summary of the method: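 Differentiated human HepaRG cells in serum-free induction medium were exposed in duplicate for 48 h to eight half-log concentrations up to 100 uM in 0.5% DMSO. STAT3 mRNA was quantified by TaqMan qRT-PCR, normalized to ACTB, GAPDH and POLR2A, and fitted bidirectionally against DMSO.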

[14] = read-out: solute carrier (SLCO1B1), SLCO1B1 (gene 10599); test: LTEA_HepaRG_SLCO1B1: Life Technologies and Expression Analysis (LTEA) Assay for solute carrier (SLCO1B1) using HepaRG (AID 2283530)
Summary of the method: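 Human HepaRG cultures treated for 48 h with an eight-concentration half-log series topping at 100 uM; SLCO1B1 measured by qRT-PCR and fitted bidirectionally relative to DMSO.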

[15] = read-out: sulfotransferase 2A1 (SULT2A1), SULT2A1 (gene 6822); test: LTEA_HepaRG_SULT2A1: Life Technologies and Expression Analysis (LTEA) Assay for sulfotransferase 2A1 (SULT2A1) using HepaRG (AID 2283531)
Summary of the method: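 Gene-expression endpoint in a human liver cell line: SULT2A1 mRNA change after 48 h chemical treatment, curves fitted in both directions relative to 0.5% DMSO vehicle. Concentrations spanned eight half-log steps from 100 uM.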

[16] = read-out: Transforming Growth Factor (TGFA), TGFA (gene 7039); test: LTEA_HepaRG_TGFA: Life Technologies and Expression Analysis (LTEA) Assay for Transforming Growth Factor (TGFA) using HepaRG (AID 2283532)
Summary of the method: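 Differentiated human HepaRG cells, plated 48 h then switched to serum-free induction medium, were exposed in duplicate for 48 h to 8-point half-log series from 100 uM in 0.5% DMSO. TGFA mRNA measured by qRT-PCR, normalized to ACTB/GAPDH/POLR2A, bidirectional fit versus DMSO.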

[17] = read-out: Transforming Growth Factor (TGFB1), TGFB1 (gene 7040); test: LTEA_HepaRG_TGFB1: Life Technologies and Expression Analysis (LTEA) Assay for Transforming Growth Factor (TGFB1) Transporter using HepaRG (AID 2283533)
Summary of the method: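 Eight-point concentration-response (max 100 uM, half-log) in HepaRG under serum-free induction conditions, 48 h. TGFB1 mRNA by qRT-PCR, housekeeping-normalized.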

TIMP1, TIMP1 (gene 7076) = test: LTEA_HepaRG_TIMP1: Life Technologies and Expression Analysis (LTEA) Assay for TIMP1 using HepaRG (AID 2283534);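 further: TaqMan qRT-PCR signal normalized to ACTB GAPDH and POLR2A housekeeping genes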
Summary of the method: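 TIMP1 induction or repression in HepaRG cells after 48 h chemical exposure (eight concentrations, highest 100 uM), assessed by normalized qRT-PCR with bidirectional fitting to DMSO controls.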

[18] = read-out: Tumor necrosis factor receptor 1 (TNFRSF1A), TNFRSF1A (gene 7132); test: LTEA_HepaRG_TNFRSF1A: Life Technologies and Expression Analysis (LTEA) Assay for Tumor necrosis factor receptor 1 (TNFRSF1A) using HepaRG (AID 2283535)
Summary of the method: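 Assay uses 48 h chemical treatment of differentiated HepaRG monolayers, tested in duplicate at eight concentrations from 100 uM downward in 0.5% DMSO. mRNA is normalized to ACTB, GAPDH and POLR2A, with induction or suppression fitted relative to vehicle.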

Measured: AC50

Chain of Nuclear factor erythroid 2-related factor 2 (Homo sapiens) (Q16236 whole entry, looked up): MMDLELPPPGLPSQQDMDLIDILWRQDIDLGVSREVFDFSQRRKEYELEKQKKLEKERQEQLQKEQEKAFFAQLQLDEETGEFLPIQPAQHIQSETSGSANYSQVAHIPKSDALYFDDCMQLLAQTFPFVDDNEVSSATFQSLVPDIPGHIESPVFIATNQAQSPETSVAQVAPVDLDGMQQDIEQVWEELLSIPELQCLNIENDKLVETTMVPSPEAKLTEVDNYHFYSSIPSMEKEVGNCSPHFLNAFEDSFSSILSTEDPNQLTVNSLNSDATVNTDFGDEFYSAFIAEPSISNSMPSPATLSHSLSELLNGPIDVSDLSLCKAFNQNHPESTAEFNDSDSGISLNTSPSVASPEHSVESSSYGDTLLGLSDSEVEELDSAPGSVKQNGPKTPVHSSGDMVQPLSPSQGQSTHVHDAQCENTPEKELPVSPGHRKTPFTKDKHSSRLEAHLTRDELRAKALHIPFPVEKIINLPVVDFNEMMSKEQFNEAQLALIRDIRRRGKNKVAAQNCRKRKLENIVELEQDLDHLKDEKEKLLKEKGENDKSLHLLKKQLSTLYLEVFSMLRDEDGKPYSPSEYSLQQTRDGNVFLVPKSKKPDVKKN
Chain of Nuclear factor NF-kappa-B p105 subunit (Homo sapiens) (P19838 whole entry, looked up): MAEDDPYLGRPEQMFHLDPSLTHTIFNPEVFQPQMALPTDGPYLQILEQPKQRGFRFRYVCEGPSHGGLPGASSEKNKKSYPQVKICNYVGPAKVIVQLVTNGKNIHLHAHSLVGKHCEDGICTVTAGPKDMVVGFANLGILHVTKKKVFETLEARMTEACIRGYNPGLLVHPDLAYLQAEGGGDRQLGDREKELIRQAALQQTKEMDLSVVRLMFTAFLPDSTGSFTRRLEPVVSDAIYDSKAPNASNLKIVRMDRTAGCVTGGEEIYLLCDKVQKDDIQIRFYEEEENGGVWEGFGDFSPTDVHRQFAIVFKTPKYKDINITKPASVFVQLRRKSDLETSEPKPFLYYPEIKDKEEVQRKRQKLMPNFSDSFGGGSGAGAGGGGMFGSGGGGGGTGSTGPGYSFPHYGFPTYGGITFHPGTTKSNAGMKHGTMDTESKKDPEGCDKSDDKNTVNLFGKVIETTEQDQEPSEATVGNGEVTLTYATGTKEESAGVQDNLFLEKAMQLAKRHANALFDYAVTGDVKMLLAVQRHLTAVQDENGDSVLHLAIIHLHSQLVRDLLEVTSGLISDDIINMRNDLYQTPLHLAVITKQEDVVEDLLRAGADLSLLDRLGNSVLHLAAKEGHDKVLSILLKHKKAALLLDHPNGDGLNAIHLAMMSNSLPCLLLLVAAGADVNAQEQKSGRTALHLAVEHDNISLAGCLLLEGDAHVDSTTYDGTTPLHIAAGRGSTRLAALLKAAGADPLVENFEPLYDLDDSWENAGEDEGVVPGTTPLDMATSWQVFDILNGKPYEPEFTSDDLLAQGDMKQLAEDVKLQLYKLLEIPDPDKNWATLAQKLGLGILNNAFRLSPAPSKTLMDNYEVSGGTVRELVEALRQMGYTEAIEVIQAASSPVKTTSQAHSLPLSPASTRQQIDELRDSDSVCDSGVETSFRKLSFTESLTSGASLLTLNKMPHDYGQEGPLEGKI
Chain of Signal transducer and activator of transcription 3 (Homo sapiens) (P40763 whole entry, looked up): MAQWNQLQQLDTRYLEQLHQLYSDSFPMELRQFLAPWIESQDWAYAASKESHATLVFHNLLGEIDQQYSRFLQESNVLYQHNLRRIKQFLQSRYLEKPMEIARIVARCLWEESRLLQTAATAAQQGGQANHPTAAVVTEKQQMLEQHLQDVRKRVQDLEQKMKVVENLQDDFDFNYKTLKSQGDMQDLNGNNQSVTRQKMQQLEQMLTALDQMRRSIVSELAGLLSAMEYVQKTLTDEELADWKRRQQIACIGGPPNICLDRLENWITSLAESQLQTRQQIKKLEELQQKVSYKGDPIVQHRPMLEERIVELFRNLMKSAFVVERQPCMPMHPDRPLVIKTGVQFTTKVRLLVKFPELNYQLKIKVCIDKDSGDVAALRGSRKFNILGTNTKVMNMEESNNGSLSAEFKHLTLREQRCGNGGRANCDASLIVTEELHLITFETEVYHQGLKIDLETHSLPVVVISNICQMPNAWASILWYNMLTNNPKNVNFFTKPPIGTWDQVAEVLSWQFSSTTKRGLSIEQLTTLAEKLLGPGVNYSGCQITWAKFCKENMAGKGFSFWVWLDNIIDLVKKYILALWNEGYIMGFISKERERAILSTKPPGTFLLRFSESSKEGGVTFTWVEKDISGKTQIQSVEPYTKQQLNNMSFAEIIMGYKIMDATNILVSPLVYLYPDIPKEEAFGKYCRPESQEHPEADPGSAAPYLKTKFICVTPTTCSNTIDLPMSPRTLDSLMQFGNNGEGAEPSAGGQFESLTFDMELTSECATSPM

CCN(CC)CCOc1ccc(C(=C(Cl)c2ccccc2)c2ccccc2)cc1
active: [1] 78.8 µM | [2] 28.8 µM | MYC, MYC (gene 4609) 56.1 µM | [5] 77.1 µM | [7] 78.5 µM | [8] 17.1 µM | [9] 42 µM | [11] 77.7 µM | [12] 78.1 µM | [13] 78.6 µM | [14] 13.3 µM | [15] 79.3 µM | [16] 42 µM | [17] 42 µM
inactive: [3] | [4] | [6] | [10] | TIMP1, TIMP1 (gene 7076) | [18]

CCC(C)N(C)C(=O)c1cc2ccccc2c(-c2ccccc2Cl)n1 (stereo not given)
active: MYC, MYC (gene 4609) 31.8 µM | [4] 13.1 µM | [8] 6.3 µM | [9] 40.9 µM | [11] 16.8 µM | [12] 11.1 µM | [15] 8.44 µM
inactive: all other assays above

CC(=O)OC1CC(C)OC(C)O1 (stereo not given)
inactive: all assays above

O=C1CCCCC1
active: [18] 0.0538 µM
inactive: all other assays above

O=C1OC(c2ccc(O)cc2)(c2ccc(O)cc2)c2ccccc21
active: [1] 50 µM | [4] 76.1 µM | [8] 78 µM | [9] 50 µM | [14] 73.2 µM
inactive: all other assays above

OCC(CO)n1cnc(-c2ccc(F)cc2)c1-c1ccnc(Oc2ccccc2)n1
active: [3] 13.5 µM | [11] 33.8 µM
inactive: all other assays above
